Compounds without any hit were thinned out: in the full panel of roughly 83,000, 20% have a hit.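 Single-concentration screen, 48 h exposure, 96-well plates. Endpoint: percent growth. Below 10 = active.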 Unmarked numbers belong to inactive results. Calls of active or inactive are those of the source.
What follows are compounds tested on MDA-MB-468 breast (assay: NCI-60 one-dose screen, 48 h (100 = growth as untreated, 0 = no growth, -100 = all killed)). Conditions: 10 µM unless noted.

Row | SMILES | growth
1 | O=C(Nc1ncc([N+](=O)[O-])s1)c1cccc([N+](=O)[O-])c1 | 28.1%
2 | NCCSC(c1ccccc1)(c1ccccc1)c1ccccc1 | 8.69% (active)
3 | Cc1cc(N2CCN(CC(=O)Nc3ccc4c(ccn4Cc4ccccc4)c3)CC2)nc(N2CCOCC2)n1 | 67%
4 | COc1cnc2c(c1)C(=O)c1c-2n(CCCN2CCN(C)CC2)c(=O)c2cc([N+](=O)[O-])ccc12 | -57.9% (active)
5 | Cc1n[nH]c(C)c1N=Nc1cccc2c1C(=O)c1ccccc1C2=O | 96.2%
6 | COc1ccc2c(c1)sc1nc(-c3ccccc3)c(-c3cccnc3)n12 | 90.1%
7 | CCc1cccc2c3c(sc12)C(c1ccc(F)cc1)C(C#N)=C(/N=C/c1ccc(Cl)cc1)O3 (configuration not stated) | 31%
8 | O=C1c2cccc3cccc(c23)C(=O)N1Nc1nc(NC2CCCCC2)nc(N2CCOCC2)n1 | 114%
9 | O=C(Nc1cc(Nc2ncccc2-c2ncnc3nc[nH]c23)ccc1F)c1cc(C(F)(F)F)cc(C(F)(F)F)c1 | -24.9% (active)
10 | CC1=CC(=O)C2=C(C)CC(OC(=O)CCc3ccccc3)[C@@H]3[C@H](OC(=O)[C@@H]3C)[C@@H]12 (some centres not stated) | 79.4%
11 | COc1ccc(C(=O)/C=C/c2cc(C(=O)c3cc(OC)c(OC)c(OC)c3)ccc2OC)cc1 | 47.2%
12 | NS(=O)(=O)c1ccc(CN2C(=O)c3cccc4cccc(c34)C2=O)cc1 | 98.2%
13 | CC(C)(C)CC(C)(C)Nc1c(-c2ccc(C(F)(F)F)cc2)nc2cnccn12 | 100%
14 | COc1ccc2c(c1OC)CO[C@@H]2[C@H]1c2c(cc3c(c2OC)OCO3)CCN1S(=O)(=O)c1cn(C)cn1 | 17.4%
15 | COCCCNCC(=O)Nc1c(C)cccc1C | 112%
16 | CC(C)OC(=O)Nc1ccc(-c2nc(-c3cccc(OCCN4CCOCC4)c3)c(-c3ccnc(Br)c3)[nH]2)cc1 | -1.08% (active)
17 | COc1ccc(CNCCCN2C(=O)c3ccc4c5c(ccc(c35)C2=O)C(=O)N(CCCNCCCCNCCCN)C4=O)c(OC)c1OC | -85.6% (active)
18 | O=[N+]([O-])c1ccc(N=Nc2c(O)c(N=Nc3cc([N+](=O)[O-])cc([N+](=O)[O-])c3O)cc(N=Nc3cc(S(=O)(=O)O)cc4cc(S(=O)(=O)O)cc(O)c34)c2O)cc1 | 100%
19 | COc1cc2c(c(OC)c1OC)-c1cc(I)c(O)cc1[C@@H](NC(C)=O)CC2 | -32.9% (active)

Row | SMILES | growth
20 | Cc1[nH]c2ccccc2c1C1=CC(=O)C=CC1=O | 72%
21 | C=C1C(=O)O[C@H]2[C@H]1CC/C(COC(=O)NCCc1ccc(OC)cc1)=C\CC[C@@]1(C)O[C@@H]21 | -2.57% (active)
22 | Nc1c(C(=O)Nc2ccccc2Cl)sc2nc3c(cc12)CCCCCC3 | -1.41% (active)
23 | CN(C)CCNc1cc(-c2ccccc2)nc2ccccc12 | -33.3% (active)
24 | Oc1ccc2ccccc2c1N=Nc1nccs1 | -48.6% (active)
25 | COc1ccc(-c2cc(-c3cccnc3)nc(S(=O)(=O)CC(=O)Nc3ccc(C)cc3)c2C#N)cc1OC | 96%
26 | NC(=Nc1ccccc1)SCCCCSC(N)=Nc1ccccc1 | 82.6%
27 | Cc1ccccc1C(c1ccccc1)c1ccccc1C | 50.3%
28 | CCCCCCCCCCCCCCCCCC(=O)Nc1ccc(O)cc1 | 103%
29 | Nc1nc(-c2cccc([N+](=O)[O-])c2)c(N=Nc2cccc(Cl)c2)s1 | 11.5%
30 | COc1ccc(CN2CCc3c(Sc4ccccc4)nc(N)nc3C2=O)c(OC)c1 | 48.2%
31 | Cc1ccc(-c2cc3c(SCC(=O)Nc4cc(C(F)(F)F)ccc4Cl)nccn3n2)cc1 | -19.3% (active)
32 | CN(N)c1nc2sc3c(c2c(=O)[nH]1)CCCC3 | 113%
33 | Cn1c2ccccc2c2nnc(N/N=C/c3ccccn3)nc21 | -25.1% (active)
34 | CSc1ccc(C(=NNS(=O)(=O)c2ccc(C)cc2)c2ccc(Cl)cc2)cc1 | 112%
35 | CS(=O)(=O)c1ccc(C(=O)N/N=C/c2ccc3c(c2)OCO3)cc1 | 109%
36 | CCOC(=O)c1ccc(C(=N)N)cc1 | 106%
37 | C=C(C)[C@@H]1CC[C@]2(C(=O)NCC(=O)O)CC[C@]3(C)[C@H](CC[C@@H]4[C@@]5(C)Cc6c([nH]c7ccccc67)C(C)(C)[C@@H]5CC[C@]43C)[C@@H]12 | 118%

Reference: PubChem BioAssay (NCI)
